The record followed here is PubChem BioAssay (NCATS).

The nature of assay [1]: Quantitative highthroughput screen to assess conditional lethalithy of NOMO1 cells grown in RPMI1640 with untreated serum (RPMI+s) (AID 1963876). Also: nearly all actives have a fitted effect of over 35% in size.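 As to viability: 100% = DMSO wells and 0% = empty wells without cells.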 An outline of the steps:
(§1)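 Each medium arm—HPLM with 10% dialyzed FBS, or RPMI1640 with 5 mM glucose and 10% untreated or dialyzed FBS—was screened against an 11-point, 3-fold compound titration for 48 h at 37 °C, with CellTiter-Glo luminescence as endpoint.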

Assay [2] can be described thus: Quantitative highthroughput screen to assess conditional lethalithy of NOMO1 cells grown in RPMI1640 with dialyzed fetal bovine serum (RPMI+ds) (AID 1963877). Also: nearly all actives have a fitted effect of over 30% in size.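 As to viability: series mostly up to about 46 µM; 100% = DMSO control wells and 0% = empty wells.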 An outline of the steps:
as §1

The nature of assay [3]: Quantitative highthroughput screen to assess conditional lethalithy of P12 Ichikawa cells grown in Human Plasma-Like Medium with dialyzed fetal bovine serum (HPLM+ds) (AID 1963879). Also: nearly all actives have a fitted effect of over 35% in size. As to viability: series mostly up to about 46 µM. The following applies: Potency: viability. An outline of the steps: as §1
Assay [4] in a line: Quantitative highthroughput screen to assess conditional lethalithy of P12 Ichikawa cells grown in RPMI1640 with untreated serum (RPMI+s) (AID 1963881). Also: nearly all actives have a fitted effect of over 35% in size.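 As to viability: series mostly up to about 46 µM; 100% = DMSO wells and 0% = empty wells without cells.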 The note with it: Potency: viability. A digest of the protocol:
as §1

A short description of assay [5]: Quantitative highthroughput screen to assess conditional lethalithy of SEM cells grown in Human Plasma-Like Medium with dialyzed fetal bovine serum (HPLM+ds) (AID 1963882). Also: nearly all actives have a fitted effect of over 35% in size. As to viability: series mostly up to about 46 µM. A digest of the protocol: as §1
A short description of assay [6]: Cellular viability qHTS for adrenocortical cancer (ACC) cell line SW-13 (AID 1963989). Also: nearly all actives have a fitted effect of over 65% in size.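 As to activity (max response): cells grown in serum-free medium with ITS supplement; % is scaled to controls: 0 for no effect and ±100 for the full control effect.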 The following applies: SW-13 ACC cells viability, CellTiter-Glo, 48 h; activity (max response): stronger effect = lower value. An outline of the steps:
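Compound titrations (up to 46 uM final, in DMSO) were applied to SW-13 cells for 48 h at 37C/5% CO2. Reading used CellTiter-Glo after 20 min at room temperature; fitted curves yielded IC50 and efficacy.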
For orientation: In qHTS, concentration-response curves come from the screen itself.

A short description of assay [7]: Cellular viability qHTS for adrenocortical cancer (ACC) cell line NCI-H295R (AID 1963990). Also: nearly all actives have a fitted effect of over 60% in size.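 As to activity change, negative = viability loss: 0% = DMSO only wells and -100% = full killing with cytotoxic reference compound.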 An outline of the steps: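 Readout: CellTiter-Glo luminescence, 20 min RT. Exposure: 48 h, 37C/5% CO2. Cells: NCI-H295R, ITS-DMEM serum-free. Range: up to 46 uM. Analysis: 4PL fit, IC50 plus efficacy.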
Assay [8] in a line: Quantitative highthroughput screen to assess conditional lethalithy of P12 Ichikawa cells grown in RPMI1640 with dialyzed fetal bovine serum (RPMI+ds) (AID 1963880). Also: nearly all actives have a fitted effect of over 35% in size.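 As to viability: 100% = DMSO wells and 0% = empty wells on each plate.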 The following applies: Potency: P12-Ichikawa viability. An outline of the steps:
as §1

A short description of assay [9]: Quantitative highthroughput screen to assess conditional lethalithy of SEM cells grown in RPMI1640 with dialyzed fetal bovine serum (RPMI+ds) (AID 1963884). Also: nearly all actives have a fitted effect of over 35% in size.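 As to viability: series mostly up to about 46 µM; 100% = DMSO control wells and 0% = empty wells without cells.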 An outline of the steps:
as §1

Assay [10] is described as follows: Quantitative highthroughput screen to assess conditional lethalithy of NOMO1 cells grown in Human Plasma-Like Medium with dialyzed fetal bovine serum (HPLM+ds) (AID 1963878). Also: nearly all actives have a fitted effect of over 35% in size.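 As to viability: 100% = DMSO wells and 0% = empty wells on each plate.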 A digest of the protocol: as §1
Assay [11] in a line: Quantitative highthroughput screen to assess conditional lethalithy of SEM cells grown in RPMI1640 with unreated serum (RPMI+s) (AID 1963883). Also: nearly all actives have a fitted effect of over 35% in size.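 As to viability: 100% = DMSO wells and 0% = empty wells without cells.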 A digest of the protocol:
as §1

Where “and” joins values, the source holds several entries; their conditions need not be identical. Identical values can stand only once. Inconclusive results are not listed. Values without a mark were called inactive. Calls of active or inactive are those of the source. Calls follow the shape of the dose curve; as a rule, active = well fitted curve in the direction sought with a large enough effect; inconclusive = small, poorly fitted or top-dose-only effect, or another doubt; inactive = no such curve, though single readings can be large; an effect the other way counts as inactive or inconclusive.
Potency is read from the fitted curve at half-maximal effect.

`NC(=O)c1ncn([C@@H]2O[C@H](CO)[C@@H](O)[C@@H]2O)c1N`: the Potency result in [1], in [2], in [3] and in [4] was “inactive” in each case. The Potency in assay [5] is 18.7 µM (active).

Consider `CC(C)(C)OC(=O)CN(Cc1ccc(Cl)cc1)Cc1ccc([N+](=O)[O-])s1`, for which the Potency entry in assay [1], in assay [2], in assay [4] and in assay [7] was “inactive” throughout. Further, the activity (max response) in assay [6] was -11.1%.

In the case of `COc1cccc2c1C(=O)c1c(O)c3c(c(O)c1C2=O)C[C@@](O)(C(=O)CO)C[C@@H]3O[C@H]1C[C@H](N)[C@H](OC2CCCCO2)[C@H](C)O1` (some centres undefined), the Potency result in assay [1], in [2], in assay [8], in assay [4] and in [9] was “inactive” throughout. Also, the Potency in assay [6] is 3.16 µM (active) and 5.01 µM (active); in [7] it was 794 nM (active) and 8.91 µM (active).

Take `CO[C@H]1C(=O)[C@]2(C)[C@@H](OC)C[C@H]3OC[C@@]3(OC(C)=O)[C@H]2[C@H](OC(=O)c2ccccc2)[C@]2(O)C[C@H](OC(=O)[C@H](O)[C@@H](NC(=O)OC(C)(C)C)c3ccccc3)C(C)=C1C2(C)C`: the Potency is 0.0132 µM (active) in assay [1]; 0.0021 µM (active) in [10]; 0.0148 µM (active) in assay [4]; 0.0042 µM (active) in assay [11]; 7.9 nM (active) in [7].

Regarding `C[C@H](NC(=O)c1sccc1OCc1ccc(Cl)cc1)c1ccccc1`, the Potency entry in [1], in assay [10], in assay [3], in assay [8] and in [4] was “inactive” throughout. Further, the Potency in [6] was 25.1 µM (active); in [7] it was 28200 nM (active).

Turning to `O=C1C[C@@H](c2ccc(O)cc2)Oc2cc(O)cc(O)c21`, the Potency entry in [1], in assay [10], in [3], in assay [8], in [4] and in assay [5] was “inactive” in each case. Moreover, the Potency result in [11], in assay [9] and in [7] was “inactive” each time. Besides, in assay [6], the activity (max response) was -16.9%.

Consider `CC(C)(C)OC(=O)N[C@H]1CCCCCC=C[C@@H]2C[C@@]2(C(=O)NS(=O)(=O)C2CC2)NC(=O)[C@@H]2C[C@@H](OC(=O)N3Cc4cccc(F)c4C3)CN2C1=O`, for which the Potency entry in assay [1], in [10], in assay [8], in assay [5], in assay [11] and in assay [9] was “inactive” in each case. Further, in assay [7], the Potency entry is “inactive”. In assay [6], the activity (max response) is 8.79%.

Consider `CN(C)N=Nc1nc[nH]c1C(N)=O`, for which the Potency entry in assay [1], in [10] and in assay [5] was “inactive” in each case. For the same molecule, the Potency was 2.64 µM (active) in [3], 2.09 µM (active) in [4] and 0.833 µM (active) in assay [9].

On to `Cc1cccc(-c2[nH]ncc2-c2ccc3ncccc3n2)n1`, for which the Potency result in assay [1] and in [7] was “inactive” in each case. Moreover, the Potency in assay [2] is 18.7 µM (active). Besides, the activity (max response) in assay [6] was 4.45%.

Regarding `O=C(O)COCCN1CCN(C(c2ccccc2)c2ccc(Cl)cc2)CC1` (centres undefined), the Potency result in [1], in assay [10], in [3], in [8], in assay [4] and in assay [5] was “inactive” throughout. Moreover, the Potency entry in [11], in assay [9] and in [7] was “inactive” each time. Moreover, the activity (max response) in [6] was 9.41%.

Regarding `CCOC(=O)N1CCN([N+]([O-])=NOc2cc(ON=[N+]([O-])N3CCN(C(=O)OCC)CC3)c([N+](=O)[O-])cc2[N+](=O)[O-])CC1`, the Potency result in [1], in assay [10], in assay [3], in [8], in assay [5] and in [11] was “inactive” in each case. In assay [9], the Potency result is “inactive”.

`COc1cccc(-c2ccc(NC(=O)C3=C(C(=O)O)CCC3)c(F)c2)c1`: the Potency entry in assay [1], in assay [10] and in assay [5] was “inactive” in each case. For the same molecule, the Potency in [3] was 16.6 µM (active).

In the case of `COc1cc2c(cc1OC)CN(CCc1ccc(NC(=O)c3cccc4c(=O)c5cccc(OC)c5[nH]c34)cc1)CC2`, the Potency in [1] was 4.69 µM (active); in assay [10], 1.32 µM (active); in assay [3], 1.18 µM (active); in assay [8], 2.96 µM (active); in assay [4] it was 3.72 µM (active); in assay [5], 4.18 µM (active). Also, the Potency in assay [11] is 1.05 µM (active); in [9] it was 0.935 µM (active). In [6], the activity (max response) is -3.54%. For the same molecule, the Potency result in [7] was “inactive”.

`NC(N)=Nc1nc(CSCCC(N)=NS(N)(=O)=O)cs1`: the Potency entry in assay [1], in assay [10], in assay [3], in assay [8], in assay [4] and in [5] was “inactive” each time. The Potency entry in assay [9] is “inactive”.

Turning to `O=C1NC(=O)C(=Cc2ccc(-c3ccc(F)cc3)o2)S1`, the Potency result in assay [1], in [10], in assay [3], in [8], in assay [4] and in assay [5] was “inactive” throughout. In addition, the Potency result in assay [11] and in assay [9] was “inactive” in each case.

With `CCN(CC)CCOc1ccc(C(=C(Cl)c2ccccc2)c2ccccc2)cc1`, the Potency entry in assay [1], in assay [10], in assay [3], in assay [5] and in assay [11] was “inactive” each time. Also, the Potency in [8] is 20.9 µM (active).

Turning to `COc1ccc2c3n(c(=NC(=O)c4cccnc4)nc2c1OC)CCN3`, the Potency result in assay [1] is “inactive”. Besides, the results for the Potency in assay [10], in [5] and in assay [9] were 7.43 µM (active), 20.9 µM (active) and 9.35 µM (active), respectively. The activity (max response) in assay [6] was 2.77%. In addition, the activity change, negative = viability loss in [7] was -25.5% [at 3.81 µM].

Regarding `Cc1ccccc1C(C(=O)NC1CCCC1)N(C(=O)Cn1cnc2ccccc21)c1cccc(F)c1` (centres undefined), the Potency result in assay [1], in assay [10], in assay [3], in assay [8], in [4] and in assay [5] was “inactive” throughout. In addition, the Potency result in assay [9] was “inactive”.

In the case of `COc1nc(-c2ccc3c(c2)OCO3)n(-c2ccc(NC(=O)CSc3ccccc3)cc2)n1`, the Potency in [1] was 23.5 µM (active); in [10] it was 20.9 µM (active). Further, the Potency result in assay [3], in [8], in assay [4], in [9] and in assay [7] was “inactive” in each case.
